The values that follow come from PubChem BioAssay (Tox21).

The structures appear in SMILES notation. Several values for one entry are separate records, joined by “and”; a condition that tells them apart may be missing. Equal values may be shown once. Results filed as inconclusive are left out. Some structures have more than one record in an assay (separate samples or runs), and their calls can disagree. Activity calls are given as the source filed them. Calls follow the shape of the dose curve; as a rule, active = well fitted cell-killing curve with a large enough effect in the repeat runs; inconclusive = weak or mixed curves, or effect the other way; inactive = no such curve, though single readings can be large or run the other way.
% is scaled to controls: 0 for no effect and ±100 for the full control effect; potency is read from the fitted curve at half-maximal effect.

A short description of the test: qHTS assay to identify small molecule antagonists of the vitamin D receptor (VDR) signaling pathway - cell viability counter screen (AID 743225). Also: nearly all actives have a fitted effect of over 50% in size. The following applies: VDR-bla HEK293T viability, CellTiter-Glo luminescence, 16 h; series mostly up to 61 µM; viability change, negative = cytotoxic: at the top concentration. From the text:
U.S. Tox21 Program National Center for Advancing Translational Sciences [NCATS] NIH Chemical Genomics Center [NCGC] U.S. Environmental Protection Agency [EPA] National Institutes of Environmental Health Sciences [NIEHS] National Toxicology Program [NTP] U.S. Food and Drug Administration [FDA] Tox21 Assay Overview: The vitamin D receptor (VDR), a member of nuclear hormone receptor superfamily, plays a critical role in calcium homeostasis and bone metabolism. It is also involved in cell differentiation and growth, and thrombogenicity. To identify the compounds that inhibit VDR signaling, the VDR-UAS-bla HEK 293T cell line (Invitrogen, Carlsbad, CA, USA) containing a beta-lactamase reporter gene under the control of an upstream activator sequence (UAS) was used to screen the Tox21 10K compound library. The cytotoxicity of the Tox21 compound library against the VDR-bla cell line was tested in parallel by measuring the cell viability using CellTiter-Glo assay (Promega, Madison, WI) in the same wells.
Tox21 Assay Protocol Summary: VDR-bla cells were dispensed at 2,000 cells/5 uL of assay medium per well into black wall/clear-bottom 1536-well plates using a Multidrop Combi (Thermo Fisher Scientific, Waltham, MA) dispenser. After the assay plates were incubated at a 37C and 5% CO2 for 4 h, 23 nL of compounds dissolved in DMSO, positive controls or DMSO only was transferred to the assay plate by a Pintool station (Kalypsys, San Diego, CA), followed by addition of 1 uL of 1-alpha, 25-Dihydroxy Vitamin D3 (3 nM, final concentration in the wells) using a Bioraptr Flying Reagent Dispenser (FRD) workstation (Beckman Coulter, Indianapolis, IN). The plates were incubated at 37C and 5% CO2 for 16 h, and then 1 uL of LiveBLAzerTM B/G FRET substrate was added using a Bioraptr FRD. The plates were incubated at room temperature for 2 h and fluorescence intensity was measured by an Envision plate reader (PerkinElmer, Shelton, CT). For cell viability readout that measures cytotoxicity, 3 ul/well of CellTiter-Glo reagent was added into the assay plates using a Bioraptr FRD. After 30 min incubation at room temperature, the luminescence intensity in the plates was measured using a ViewLux plate reader (PerkinElmer).
A general note: In qHTS, concentration-response curves come from the screen itself.
`CC(=O)C1=C(C)[C@@H]2C[C@@]3(C1)[C@H](C)CC[C@H]3C2(C)C`: the “viability change, negative = cytotoxic” value is 0.597% (inactive).
For the compound `CO[Si](OC)(OC)c1ccccc1`, the “viability change, negative = cytotoxic” value was -0.395% (inactive).
`CC(C)(C)NCC(O)c1cc(O)cc(O)c1` (stereo not given): the Potency was 0.0019 µM (active).
As for `CC(C)(C)NCC(O)COc1ccccc1OCC1CCCO1` (stereo not given), the “viability change, negative = cytotoxic” value was -6.03% (inactive).
With `COc1ccc(CCN2CCC(Nc3nc4ccccc4n3Cc3ccc(F)cc3)CC2)cc1`, the Potency is 6.3 µM (active) and 23.9 µM (active).
As to `O`, the Potency result was “inactive”.
For the compound `CCCNC(C)C(=O)Nc1ccccc1C` (stereo not given), the “viability change, negative = cytotoxic” value was 0.538% (inactive).
As to `O=C(OCc1ccccc1)c1ccc(O)cc1`, the Potency result is “inactive”.
Take `C/C=C/c1ccc(OCC)c(O)c1`: the “viability change, negative = cytotoxic” value is 9.95% (inactive).
With `CC1COC(=O)O1` (stereo not given), the Potency entry is “inactive”.
For the compound `CC(=O)OCC1=C(C(=O)O)N2C(=O)[C@@H](NC(=O)Cc3cccs3)[C@H]2SC1`, the “viability change, negative = cytotoxic” value is 0.369% (inactive).
`N[C@@H]1CONC1=O`: the “viability change, negative = cytotoxic” value is 8.57% (inactive).
`O=C(O)c1cc(Cl)cc(Cl)c1`: the “viability change, negative = cytotoxic” value is 3.59% (inactive).
As to `O=C(O)CCc1ccccc1`, the “viability change, negative = cytotoxic” value is 7.96% (inactive).
For `Cc1ccc(-c2cc(C(F)(F)F)nn2-c2ccc(S(N)(=O)=O)cc2)cc1`, the Potency is 48.8 µM (active).
Still for that read-out and setting: the value for `O=c1n(CC2CO2)c(=O)n(CC2CO2)c(=O)n1CC1CO1` (stereo not given) was “inactive”.
As to `Oc1ccc(Cl)cc1Cc1cc(Cl)ccc1O`, the Potency was 28 µM (active) and 6.74 µM (active).
With `CC1=CC(=O)c2ccccc2C1=O`, the Potency was 17.4 µM (active) and 21.3 µM (active).
As for `CC(=O)OCCOCCOCCOC(C)=O`, the Potency result is “inactive”.
As for `CC(C)(C)c1ccccc1`, the “viability change, negative = cytotoxic” value is -6.01% (inactive).
For `CCn1c2ccccc2c2cc(N)ccc21`, the Potency result is “inactive”.
As for `COC(=O)[C@H]1[C@H]2C[C@@H]3c4[nH]c5cc(OC)ccc5c4CCN3C[C@H]2C[C@@H](OC(=O)c2cc(OC)c(OC)c(OC)c2)[C@@H]1OC`, the Potency result was “inactive and 31.8 µM (active)”.
For the compound `Cc1ccc(S(=O)(=O)Oc2ccc(N=Nc3ccc(-c4ccc(N=Nc5c(O)ccc6cc(S(=O)(=O)O)cc(S(=O)(=O)O)c56)c(C)c4)cc3C)cc2)cc1`, the “viability change, negative = cytotoxic” value is -5.15% (inactive).
With `Cc1cc(OCCOCC[N+](C)(C)Cc2ccccc2)ccc1C(C)(C)CC(C)(C)C`, the Potency is 13.7 µM (active) and 19 µM (active).
In the case of `c1cc(C(c2ccc(OCC3CO3)cc2)C(c2ccc(OCC3CO3)cc2)c2ccc(OCC3CO3)cc2)ccc1OCC1CO1` (stereo not given), the Potency entry is “inactive”.
As to `NC12CC3CC(CC(C3)C1)C2`, the “viability change, negative = cytotoxic” value was 10.5% (inactive).
Regarding `NC(=Nc1ccccc1)Nc1ccccc1`, the “viability change, negative = cytotoxic” value was 29% (inactive).
As to `OCC(CO)N[C@H]1C[C@](O)(CO)[C@@H](O)[C@H](O)[C@H]1O`, the “viability change, negative = cytotoxic” value is 23.4% (inactive).
The same measure, in the same setting: the value for `NC(Cc1ccc(Cl)cc1)C(=O)O` (stereo not given) was -8.18% [at 0.628 µM] (inactive); that for `O=C1NCC2(CCN(CCc3ccccc3)CC2)O1` was 3.63% (inactive).
`CCOc1ccc2c(c1)C(C)=CC(C)(C)N2`: the Potency entry was “inactive”.
Consider `CC(C(O)c1ccc(O)cc1)N1CCC(Cc2ccccc2)CC1` (stereo not given), for which the “viability change, negative = cytotoxic” value is -2.7% (inactive).
With `C=CS(=O)(=O)O`, the “viability change, negative = cytotoxic” value was 1.25% [at 78.8 µM] (inactive).
Turning to `CCCCC/C=C/CC1CC(=O)OC1=O` (stereo not given), the “viability change, negative = cytotoxic” value is -18.4% (inactive).
As for `Cc1scc2c1N(C(=O)CN1CCN(C)CC1)c1ccccc1NC2=O`, the “viability change, negative = cytotoxic” value was 0.373% (inactive).
Consider `Nc1cc(Cl)c(-c2cc(Cl)c(N)cc2Cl)cc1Cl`, for which the Potency is 21.9 µM (active).
With `CCCCCCCCCCCCc1ccccc1O`, the Potency was 17.2 µM (active) and 21.9 µM (active).
`CC(=O)Nc1ccc(C(=O)CCl)cc1`: the “viability change, negative = cytotoxic” value is -17.9% [at 78.8 µM] (inactive).
Turning to `Nc1ccc2cc3ccccc3cc2c1`, the Potency result is “inactive”.
For `CC(C)(O)CCC(C)(C)O`, the “viability change, negative = cytotoxic” value was -0.0972% [at 78.8 µM] (inactive).
